Results from the supplement of paper PMC6555819.

Assays:
Assay in all cases: PBM binding z-score (relative to random genomic background probes); higher = stronger binding; sequences stand for … in GC…GCGATTGACAGCGTAGAATGAAGG
[1] = tested on: FXR:RXRa (NR concentration 270 nM, RXRa partner concentration 90 nM)
Procedure, shortened: (§1)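 Ligand-free nuclear receptor dimers were bound for 1 h to custom Agilent 4×180K protein-binding microarrays. Detection used antibodies against each partner (one per run). Binding z-scores rest on regression-normalized fluorescence, with random background probes as the reference.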

[2] = tested on: LXRa:RXRa (NR concentration 270 nM, RXRa partner concentration 90 nM)
Procedure, shortened: as §1

[3] = tested on: LXRa homodimer (NR concentration 270 nM)
Procedure, shortened: as §1

[4] = tested on: LXRb:RXRa (NR concentration 270 nM, RXRa partner concentration 90 nM)
Procedure, shortened: as §1

[5] = tested on: LXRb homodimer (NR concentration 270 nM)
Procedure, shortened: as §1

[6] = tested on: PPARa:RXRa (NR concentration 270 nM, RXRa partner concentration 90 nM)
Procedure, shortened: as §1

[7] = tested on: PPARg:RXRa (NR concentration 180 nM, RXRa partner concentration 90 nM)
Procedure, shortened: as §1

[8] = tested on: PPARg:RXRa 270nM:90nM, anti-RXR (NR concentration 270 nM, RXRa partner concentration 90 nM)
Procedure, shortened: as §1

[9] = tested on: PPARg:RXRa 30nM:10nM, anti-RXR (NR concentration 30 nM, RXRa partner concentration 10 nM)
Procedure, shortened: as §1

[10] = tested on: PPARg:RXRa 90nM:30nM, anti-RXR (NR concentration 90 nM, RXRa partner concentration 30 nM)
Procedure, shortened: as §1

[11] = tested on: PPARg:RXRa DBDmut IVT, anti-RXR (DBD mutation: RXRa K156A/R161A, NR concentration 270 nM, RXRa partner concentration 90 nM)
Procedure, shortened: as §1

[12] = tested on: PPARg:RXRa IVT, anti-PPARg (NR concentration 270 nM, RXRa partner concentration 90 nM)
Procedure, shortened: as §1

[13] = tested on: PPARg DBDmut:RXRa IVT, anti-PPARg (DBD mutation: PPARg1 K132A/R137A, NR concentration 270 nM, RXRa partner concentration 90 nM)
Procedure, shortened: as §1

[14] = tested on: PPARg DBDmut IVT, anti-PPARg (DBD mutation: PPARg1 K132A/R137A, NR concentration 270 nM)
Procedure, shortened: as §1

[15] = tested on: PPARg homodimer (NR concentration 180 nM)
Procedure, shortened: as §1

[16] = tested on: PXR:RXRa (NR concentration 270 nM, RXRa partner concentration 90 nM)
Procedure, shortened: as §1

[17] = tested on: PXR homodimer (NR concentration 270 nM)
Procedure, shortened: as §1

[18] = tested on: RARa:RXR (NR concentration 270 nM, RXRa partner concentration 90 nM)
Procedure, shortened: as §1

[19] = tested on: RARa homodimer (NR concentration 270 nM)
Procedure, shortened: as §1

[20] = tested on: RARb:RXRa (NR concentration 270 nM, RXRa partner concentration 90 nM)
Procedure, shortened: as §1

Row | Sequence | PBM binding z-score [1] | PBM binding z-score [2] | PBM binding z-score [3] | PBM binding z-score [4] | PBM binding z-score [5] | PBM binding z-score [6] | PBM binding z-score [7] | PBM binding z-score [8] | PBM binding z-score [9] | PBM binding z-score [10] | PBM binding z-score [11] | PBM binding z-score [12] | PBM binding z-score [13] | PBM binding z-score [14] | PBM binding z-score [15] | PBM binding z-score [16] | PBM binding z-score [17] | PBM binding z-score [18] | PBM binding z-score [19] | PBM binding z-score [20]
1 | GCATCTAGGTAATACAAGGTGAAAGTCCGATTGT | 1.09 | 1.15 | 0.539 | 0.383 | -0.273 | 1.5 | 0.956 | 0.984 | 0.0503 | 0.572 | 4.35 | 3.42 | 0.512 | 0.835 | 0.218 | 0.368 | -0.443 | 0.737 | -0.154 | 0.5
2 | CGTCCAAGGTCAATGCTAGGTCAGTTAAAGCATT | 6.86 | 5.46 | 3.07 | 4.57 | 0.641 | 5.2 | 3.88 | 4.44 | 1.26 | 3.34 | 3.07 | 3.94 | 0.0858 | 0.055 | 4.36 | 4.89 | 1.22 | 5.78 | 1.02 | 5.21
3 | TCTTGTAGATCAACAGGAGCTTAAGAAAGATCGA | -0.438 | -0.744 | -1.18 | -0.366 | -0.825 | 0.0739 | -0.318 | 0.847 | 2.14 | 1.43 | 1.16 | 0.103 | 0.548 | -0.235 | -1.17 | -0.361 | -0.82 | -0.535 | -0.604 | -0.522
4 | CCGACTGGGGCATAAGGTTACAATAAGCCAGCCC | 0.415 | 1.46 | -0.348 | 0.936 | -0.85 | 1.9 | 2.58 | 3.36 | 0.985 | 2.68 | 3.12 | 3.35 | -1.72 | -1.42 | 0.586 | 0.38 | -0.291 | 1.17 | -0.0919 | 1.58
5 | CCAACTGGGCCATTCAGAGGTCATTGATCATATG | 3 | 4.24 | 6.53 | 3.67 | 0.435 | 3.9 | 2.89 | 3.16 | 0.622 | 2.16 | 5.18 | 4.66 | 0.485 | -0.774 | 4.42 | 5.05 | 2.64 | 4.72 | 0.73 | 3.02
6 | AGTCAAAGTTCACTAGGTAACGAAAGATTCAGCT | 5.29 | 5.15 | 2.87 | 3.05 | 0.803 | 4.94 | 7.8 | 6.56 | 3.66 | 5.74 | 2.71 | 5.36 | 0.953 | 1.35 | 2.81 | 3.8 | 2.41 | 2.8 | 1.47 | 4.54
7 | CGTCCAAGGTCAAAGGTCAGTGATGAGATGACGG | 8.34 | 6.88 | 3.97 | 6.55 | 2.01 | 7.15 | 10.7 | 8.75 | 8.43 | 9.31 | 4.14 | 5.89 | 0.972 | 0.974 | 3.97 | 6.83 | 1.94 | 8.65 | 1.61 | 6
8 | CAAACTAGGTCACCGAGGTCAAAGTCCGTGCGTA | 7 | 6.22 | 5.91 | 5.75 | 1.25 | 6.56 | 10.2 | 8.39 | 6.43 | 8.33 | 8.69 | 9.03 | 4.5 | 2.89 | 5.36 | 6.93 | 12.2 | 7.45 | 1.57 | 5.18
9 | CCTACTGGGCCAAGGTCATTTATCAGTCAAAGCA | 3 | 3 | 1.94 | 3.53 | 0.242 | 3.92 | 4.1 | 4.33 | 1.69 | 3.57 | 3.45 | 4.56 | -0.913 | -0.873 | 1.83 | 3.22 | 1.73 | 3.28 | 0.0192 | 3.15
10 | TAGCCGAGGTCATTGGGCCAGTATAGTACGCATC | 7.32 | 5.83 | 2.5 | 5.28 | 1.76 | 6.2 | 6.77 | 6.15 | 3.26 | 5.02 | 2.68 | 4.59 | -0.49 | 0.82 | 2.28 | 5.5 | 2.28 | 4.87 | 0.0596 | 4.78
11 | ATCTCTAGGTGACCAAGTTCAGTGAATGCCGAAC | 0.185 | 0.357 | 0.0777 | 0.467 | 0.278 | 1.9 | 1.99 | 1.7 | 0.308 | 1.05 | 5.31 | 4.76 | 1.66 | 1.14 | 0.611 | 2.17 | 1.7 | 0.763 | -0.118 | 1.7
12 | CCGACTGGGGCAGAAAGGTTACCGTACCATCCGG | 0.26 | 0.695 | -0.0357 | 1.01 | -1.05 | 2.4 | 1.54 | 2.95 | 0.724 | 2.38 | 1.72 | 2.39 | -1.2 | -1.01 | 0.541 | 1.02 | -0.429 | 1.79 | -0.282 | 1.84
13 | CCTCGGAGGATAACAGGAGGTCAGAGCTGCCAGA | 0.758 | 2.44 | 2.34 | 1.24 | -0.35 | 1.61 | 0.275 | -0.114 | -0.739 | -0.596 | -0.616 | 0.0476 | -0.938 | -1.92 | 1.75 | 1.78 | 0.657 | 2.39 | 0.565 | 1.99
14 | TGAATGAGGTTAAAGATCATGGAACGTGGCGTCG | 3.15 | 2.8 | -0.213 | 1.93 | -0.192 | 4.81 | 6.66 | 6.58 | 4.73 | 6.88 | 1.79 | 3.19 | 0.0999 | -0.204 | 0.9 | 2.49 | 0.119 | 3.73 | 0.174 | 2.04
15 | CGAACTAGGTCATTGACAGTACAGTGAATAGTAA | 4.63 | 2.68 | 0.32 | 2.02 | 0.232 | 4.98 | 7.68 | 6.38 | 3.77 | 5.67 | 7.66 | 8.48 | 3.53 | 2.28 | 1.89 | 1.64 | 0.291 | 2.03 | 0.0313 | 3.67
